{
  "source": "PubChem BioAssay (EPA / NIEHS)",
  "note": "Several values for one entry are separate records, joined by “and”; a condition that tells them apart may be missing. Identical values can stand only once. Where a structure was tested more than once in an assay, its records may differ in their call. Activity calls are given as the source filed them. The calls were made as follows: active = hit-call score of the fitted dose curve at least 0.9, where 1 is the maximum; inactive = score below 0.9.",
  "data": [
    {"assay": "APR_HepG2_CellLoss_24hr: Apredica 24-hour HepG2 Assay for Cell Loss (AID 2282908);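 as to AC50: fit in both directions so a hit may be cell loss or gain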", "conditions": "high-content imaging", "method": "APR_HepG2_24hr is a cell-based, multiplexed-readout assay that uses HepG2, a human liver cell line, with measurements taken at 24 hours after chemical dosing in a 384-well plate.APR_HepG2_CellLoss_24hr is one of 10 assay component(s) measured or calculated from the APR_HepG2_24hr assay. It is designed to make measurements of cell number, a form of viability reporter, as detected with fluorescence intensity signals by HCS Fluorescent Imaging technology.Data from the assay component APR_HepG2_CellLoss_24hr was analyzed into 1 assay endpoint. This assay endpoint, APR_HepG2_CellLoss_24hr, was analyzed with bidirectional fitting relative to DMSO as the negative control and baseline of activity. Using a type of viability reporter, measures of all nuclear dna for gain or loss-of-signal activity can be used to understand the viability at the cellular-level. Furthermore, this assay endpoint can be referred to as a secondary readout, because this assay has produced multiple assay endpoints where this one serves a viability function. To generalize the intended target to other relatable targets, this assay endpoint is annotated to the cell cycle intended target family, where the subfamily is proliferation.\nCells were treated with dimethyl sulfoxide (DMSO) as a solvent control at a final concentration of 0.5% v/v or with compounds in DMSO with a resulting final DMSO concentration of 0.5% v/v. Compound treatment was done at concentrations of 0.39, 0.78, 1.56, 3.12, 6.24, 12.5, 25, 50, 100, and 200 uM in duplicate on each plate. Cells were treated with compounds for 1, 24, or 72 hr. Carbonyl […] m-chloro-phenylhydrazone (CCCP) and taxol were used as positive controls for mitochondrial function and cytoskeletal stability, respectively; DMSO served as the negative control for this experiment. Cells were fixed by the direct addition of 50 uL formaldehyde in Hank's Balanced Salt Solution (HBSS) to a final concentration of 3.7%. After incubation in the fixation medium for 30 min at room temperature (293-298 K), cells were rinsed twice with HBSS and treated with cell permeabilization buffer (16 uL of 0.5% Triton X-100) for 10 min at room temperature (293-298 K) before labeling. For mitochondrial membrane potential and mitochondrial measurements, pre-fixed cells were incubated with 50 uL of MitoTracker Red CMXRos (Invitrogen) at a concentration of 250 nM for 30 min before fixation. In the remaining cases, post-fixed cells were labeled by incubation with a multiplexed mixture of primary antibodies in HBSS for 60 min at room temperature (293-298 K) to detect immunoreactivity of c-Jun (1:500), phospho-histone H3 (1:100), phospho-histone H2A.x (1:200), p53 (1:400), alpha-tubulin (1:200) and Hoechst 33342 (2 ug/mL). Cells were labeled for multiplexed imaging on two separate plates: a) Hoechst 33342, MitoTracker Red, phospho-histone H3, and alpha-tubulin, and b) Hoechst 33342, phospho-histone H2A.x, and c-Jun. A final rinse with HBSS (50 uL) was performed before analysis. The primary and secondary antibodies for the proteins were phospho-histone H3 (rabbit anti-phospho-histone H3 and FITC-donkey anti-rabbit IgG), phospho-histone H2A.x (mouse anti-phospho-histone H2A.x and FITC-donkey anti-mouse IgG), c-Jun (rabbit anti-phospho-c-Jun and Cy3-donkey anti-rabbit IgG), p53 (sheep anti-p53 and Cy5-donkey anti-sheep IgG), alpha-tubulin (mouse anti-alpha-tubulin and Cy5-donkey anti-mouse IgG). These antibodies are available as the CellCiphr HepG2 assay kit (Millipore).Digital images of each well were captured using a Cellomics ArrayScan VTI (Thermo Scientific Cellomics) (0.8 NA objective, 0.63x optical coupler, and XF-93 filter set) at 20x magnification. The images were acquired using the autofocus feature of the ArrayScan instrument, which entails the following steps. First, the camera focuses on channel 1 (Hoechst 33342), where nuclei are identified. Second, a Z offset of 1 um is used for capturing mitochondria (MitoTracker Red). […]", "values": [
      {"molecule": "CC(=O)S[C@@H]1CC2=CC(=O)CC[C@]2(C)[C@H]2CC[C@@]3(C)[C@@H](CC[C@@]34CCC(=O)O4)[C@H]12", "AC50": "54.6 µM (active)"},
      {"molecule": "COc1nc(C)nc(NC(=O)NS(=O)(=O)c2ccccc2OCCCl)n1", "outcome": "inactive"},
      {"molecule": "OB(O)O", "outcome": "inactive"},
      {"molecule": "C#CCOC(=O)[C@@H](C)Oc1ccc(Oc2ncc(Cl)cc2F)cc1", "outcome": "inactive"},
      {"molecule": "CCOC(=O)COc1cc(-n2ncc(C(F)(F)F)c(C)c2=O)c(F)cc1Cl", "outcome": "inactive"},
      {"molecule": "CCCCCOC(=O)COc1cc(N2C(=O)C3=C(CCCC3)C2=O)c(F)cc1Cl", "outcome": "inactive"},
      {"molecule": "CSC(=O)c1cccc2nnsc12", "outcome": "inactive"},
      {"molecule": "CCCCOCCOCCOCc1cc2c(cc1CCC)OCO2", "outcome": "inactive"},
      {"molecule": "CC(C)CCCCCCc1ccc(O)cc1", "AC50": "26.8 µM (active)"},
      {"molecule": "CC(C)(C)[C@@H](O)[C@@H](Cc1ccc(Cl)cc1)n1cncn1", "outcome": "inactive"},
      {"molecule": "CCSC(=O)N(CC(C)C)CC(C)C", "outcome": "inactive"},
      {"molecule": "COCCO", "outcome": "inactive"},
      {"molecule": "CCCN(CCC)c1c([N+](=O)[O-])cc(C(F)(F)F)c(N)c1[N+](=O)[O-]", "outcome": "inactive"},
      {"molecule": "CCCOC(=O)NCCCN(C)C", "outcome": "inactive"},
      {"molecule": "CC(C)(c1ccc(O)cc1)c1ccc(O)cc1", "outcome": "inactive", "AC50": "106 µM (active) and 107 µM (active) and 100 µM (active)"},
      {"molecule": "COC(=O)c1ccc(I)cc1S(=O)(=O)NC(=O)Nc1nc(C)nc(OC)n1", "outcome": "inactive"},
      {"molecule": "COC(=O)c1ccc(CNS(C)(=O)=O)cc1S(=O)(=O)NC(=O)Nc1nc(OC)cc(OC)n1", "outcome": "inactive"},
      {"molecule": "CCOC(=O)C(C)Oc1ccc(Oc2nc3ccc(Cl)cc3o2)cc1", "note": "(stereo not given)", "outcome": "inactive"},
      {"molecule": "N[C@@H](Cc1cc(I)c(Oc2ccc(O)c(I)c2)c(I)c1)C(=O)O", "outcome": "inactive"},
      {"molecule": "CN(C)C(=O)Nc1ccc(Cl)c(Cl)c1", "outcome": "inactive"},
      {"molecule": "Cc1nn(C)c(Oc2ccccc2)c1C=NOCc1ccc(C(=O)OC(C)(C)C)cc1", "AC50": "6.62 µM (active)"},
      {"molecule": "COc1c(Cl)ccc(Cl)c1C(=O)O", "outcome": "inactive"},
      {"molecule": "C[C@]12C[C@H](O)[C@H]3[C@@H](CCC4=CC(=O)CC[C@@]43C)[C@@H]1CC[C@@H]2C(=O)CO", "AC50": "65.3 µM (active)"},
      {"molecule": "O=C(O)c1ccccc1", "outcome": "inactive"},
      {"molecule": "CCCCC(CC)COC(=O)c1ccccc1C(=O)O", "note": "(stereo not given)", "outcome": "inactive"},
      {"molecule": "COC(=O)c1c(Cl)nn(C)c1S(=O)(=O)NC(=O)Nc1nc(OC)cc(OC)n1", "outcome": "inactive"},
      {"molecule": "O=C(O)C1(C(=O)Nc2ccc(Cl)cc2Cl)CC1", "outcome": "inactive"},
      {"molecule": "CC(=O)[C@H]1CC[C@H]2[C@@H]3CCC4=CC(=O)CC[C@]4(C)[C@H]3CC[C@]12C", "AC50": "101 µM (active)"},
      {"molecule": "O=C(c1ccc(O)cc1O)c1ccc(O)cc1O", "outcome": "inactive"},
      {"molecule": "CCCCOC(=O)C(C)Oc1ccc(Oc2ccc(C(F)(F)F)cn2)cc1", "note": "(stereo not given)", "outcome": "inactive"},
      {"molecule": "O=C(c1ccccc1)C1CCCCC1", "outcome": "inactive"},
      {"molecule": "CCNc1nc(N)nc(Cl)n1", "outcome": "inactive"},
      {"molecule": "CCCCCCC(C)OC(=O)COc1nc(F)c(Cl)c(N)c1Cl", "note": "(stereo not given)", "outcome": "inactive"},
      {"molecule": "S=C(S)NCCNC(=S)S.[Mn+2].[S-]C([S-])=NCCN=C([S-])[S-].[Zn+2]", "AC50": "50.1 µM (active) [middle of 4 runs]", "outcome": "inactive"},
      {"molecule": "Oc1ccc(C(c2ccc(O)cc2)C(Cl)(Cl)Cl)cc1", "AC50": "135 µM (active)"},
      {"molecule": "C#C[C@]1(O)CC[C@H]2[C@@H]3CCC4=CC(=O)CC[C@@H]4[C@H]3CC[C@@]21CC", "outcome": "inactive"},
      {"molecule": "CCOC(=O)[C@H](C)Oc1ccc(Oc2nc3ccc(Cl)cc3o2)cc1", "outcome": "inactive"},
      {"molecule": "C=CCOC(Cn1ccnc1)c1ccc(Cl)cc1Cl", "note": "(stereo not given)", "AC50": "55.8 µM (active)"}
    ]}
  ]
}
